Compounds with a hit are over-represented: about 8.9% of the library has one in this group of screens.
HPGD block – inhibitors of human 15-hydroxyprostaglandin dehydrogenase (HPGD); Potency, µM, without a hit: top-dose activity change, negative = inhibition, hits mostly inhibitors; purified HPGD, NADH fluorescence kinetic, PGE2 substrate; actives 4.3% (n = 150,000); P15428; active = well fitted inhibition curve with a large enough effect, not every such curve was filed as active; inconclusive = small, poorly fitted or top-dose-only effect, or another doubt; inactive = no such curve, though single readings can be large or run the other way; also: potency is read from the fitted curve at half-maximal effect
Target sequence (P15428 whole entry, looked up): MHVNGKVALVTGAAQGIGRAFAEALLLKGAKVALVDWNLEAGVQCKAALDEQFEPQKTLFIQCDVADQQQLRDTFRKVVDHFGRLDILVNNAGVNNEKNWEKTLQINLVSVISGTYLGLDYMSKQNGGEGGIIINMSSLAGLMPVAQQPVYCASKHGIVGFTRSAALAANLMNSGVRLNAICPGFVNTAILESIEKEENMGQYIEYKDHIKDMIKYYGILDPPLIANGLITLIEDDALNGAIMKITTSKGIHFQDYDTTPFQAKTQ
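20 nM HPGD preincubated 15 min at room temperature with compound in 50 mM Tris-HCl pH 8, 0.01% Tween 20. Started with 1 mM NAD+ and 30 uM prostaglandin E2; NADH fluorescence (360/450 nm) read 5 times over 30-s intervals, last minus first.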
IMPase Li cell – cell-permeable IMPase inhibitors with lithium potentiation. CHO-M1 cells, IP1 TR-FRET (IP-One), carbachol + lithium. Potency, µM (doses to about 59.4 µM), inactives show top-dose activity, negative = IMPase inhibition, actives largely listed as inhibitors. actives 0.35% (n = 210,000);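 also: IP1 builds up when IMPase is blocked and the TR-FRET signal falls; potency is read from the fitted curve at half-maximal effect; plate controls were basal vehicle for no effect and high inhibitor control for full effect; nearly all actives have a fitted effect of over 50% in size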
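Test compounds were applied to CHO-M1 cells previously cultured for 16–30 h at 2000 per well. A small lithium amount accompanied them; after 30 min at 37C, IP1 was quantified by TR-FRET.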
NPSR antag – blocks cAMP signaling of the human neuropeptide S receptor; CHO-NPSR cells, cAMP TR-FRET, antagonist mode; Potency, µM (top dose mostly 38.3 µM), without a hit: at the highest dose activity change, negative = inhibition, usual class: inhibitors; actives 1% (n = 220,000); also: potency is read from the fitted curve at half-maximal effect; nearly all actives have a fitted effect of over 50% in size
Target sequence (Q6W5P4 whole entry, looked up): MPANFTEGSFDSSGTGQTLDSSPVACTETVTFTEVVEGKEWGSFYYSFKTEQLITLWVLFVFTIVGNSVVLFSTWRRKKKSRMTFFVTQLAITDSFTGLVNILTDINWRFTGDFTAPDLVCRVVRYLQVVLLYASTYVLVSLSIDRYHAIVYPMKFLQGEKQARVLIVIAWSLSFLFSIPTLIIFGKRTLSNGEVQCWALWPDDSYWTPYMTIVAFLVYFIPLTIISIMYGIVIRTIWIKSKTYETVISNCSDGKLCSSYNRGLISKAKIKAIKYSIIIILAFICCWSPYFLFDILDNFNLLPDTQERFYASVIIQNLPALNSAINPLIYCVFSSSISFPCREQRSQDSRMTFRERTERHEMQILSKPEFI
IMPase cell inh – membrane-permeable compound that blocks inositol monophosphatase | 120,000 tested, under 10 active | inhibition (IP1 accumulation), % at 46.1 µM | CHO-M1 cells, IP1 accumulation, HTRF TR-FRET ratio | P97697 | AID 901; active = well fitted curve in the direction sought with a large enough effect in the signal ratio, not every such curve was filed as active; inconclusive = small, poorly fitted or top-dose-only effect, or a change in a side signal; inactive = no such curve, though single readings can be large or run the other way; the % refers to the signal ratio;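 also: cells stimulated with carbachol in lithium chloride buffer; plate controls were DMSO basal wells for no effect and reference inhibitor wells for full effect; higher means more IMPase inhibition seen as more IP1 and lower FRET ratio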
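CHO-M1 cells (CHO stably expressing M1 receptor), compound up to 46 uM final, stimulated with carbachol (50 uM as added) in buffer with 50mM LiCl, pH 7.4, 30 min at 37C. Cytosolic IP1 read by TR-FRET; AC50 from Hill fits.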
ALDH1A1 inh – blocks purified human ALDH1A1 activity; Purified ALDH1A1, NADH fluorescence, propionaldehyde substrate; Potency, µM (top dose mostly 75.3 µM), for inactives: at the top dose activity, negative = inhibition, actives largely listed as inhibitors; actives 7.3% (n = 220,000); active = well fitted inhibition curve with a large enough effect, not every such curve was filed as active; inconclusive = small, poorly fitted or top-dose-only effect, or another doubt; inactive = no such curve, though single readings can be large or run the other way;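 also: potency is read from the fitted curve at half-maximal effect; plate controls were no enzyme wells and a reference inhibitor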
ALOX12 inhib – blocks human 12-lipoxygenase activity | actives 0.12% (n = 150,000) | P18054 | AID 1452 | purified 12-hLO, xylenol orange hydroperoxide absorbance | Potency, µM (series often up to 57.1 µM), inactives show at the top dose activity change, negative = inhibition, actives largely listed as inhibitors; also: potency is read from the fitted curve at half-maximal effect; nearly all actives have a fitted effect of over 55% in size
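Xylenol orange chromogenic assay: hydroperoxide from 12hLO oxidises Fe(II), giving red-shifted Fe(III)-XO absorbance. Conditions: 150 nM enzyme, 40 uM arachidonic acid, 25 mM Hepes pH 7.0, 0.01% Triton X-100, 30 min, room temperature.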
* marks the source's active call; other numbers are inactive results; ? = inconclusive; . = no result given; [ ] = another dose, or the depositor's remark. Unless noted, calls follow the shape of the dose curve; as a rule, active = well fitted curve in the direction sought with a large enough effect; inconclusive = small, poorly fitted or top-dose-only effect, or another doubt; inactive = no such curve, though single readings can be large; an effect the other way counts as inactive or inconclusive. Unless noted, % is scaled to controls: 0 for no effect and ±100 for the full control effect.

SMILES	HPGD block	IMPase Li cell	NPSR antag	IMPase cell inh	ALDH1A1 inh	ALOX12 inhib
COc1ccc2nc(C)cc(SCC(=O)N/N=C/c3ccccc3)c2c1	-18%	7%	-1%	.	3%	-6%
Cc1ccc(Cn2nc(-c3ccccc3)nc2-c2ccccc2)cc1	-6%	24%[38.3 µM]	-26%[46.1 µM]	4	-11%	-1%
CC(=O)OCc1cc(-c2nn(C)c(=O)c3ccccc23)ccc1C	.	3%	-21%	.	-4%	.
Cc1cc(C(=O)CSc2nnnn2-c2ccccc2)c(C)n1-c1ccc2c(c1)OCO2	-19%	4%	-20%	.	0.25µM*	-4%
CN(C)Cc1cc(C(C)(C)C)cc(CNC2CCCCC2)c1O	-9%	29%	.	.	1%[13.5 µM]	3%[11.4 µM]
COCC(=O)Nc1cc(C(=O)Nc2ccccc2)ccc1Cl	.	3%	-14%	.	3%	.
O=C(NCc1ccccc1F)c1ccc(S(=O)(=O)Nc2cccc(C(F)(F)F)c2)cc1	-16%	6%	?	.	0%	-5%
Cc1ccccc1C(=O)Nc1sc(C)c(C)c1C(=O)c1ccccc1	32µM*	11%[38.3 µM]	-24%[46.1 µM]	-1	?	-4%
Cc1nnc(NC(=O)c2ccc(C)c(S(=O)(=O)N3CCOCC3)c2)s1	-7%	-5%[38.3 µM]	-12%[46.1 µM]	12	9%	-6%
COc1ccc(OC(=O)c2cn(C)nc2C(F)(F)F)cc1	-9%	33%[38.3 µM]	0%[46.1 µM]	4	3%	-4%
CC(C)(C)NC(=O)NC(=O)COC(=O)CNC(=O)C1CCCCC1	.	-3%	4%	.	?	.
O=C(NNS(=O)(=O)c1ccccc1[N+](=O)[O-])c1ccc(O)cc1	13µM*	43%[38.3 µM]	-18%[46.1 µM]	4	3.2µM*	-8%
O=C1COc2ccc(C(=O)CSc3nnc(Cc4cccs4)n3-c3ccccc3)cc2N1	-26%	32%[38.3 µM]	-11%[46.1 µM]	5	3.2µM*	-5%
O=C(CCc1ccccc1)NCCSCc1c(F)cccc1Cl	5µM*	-3%	-7%	-6	-5%	-5%
COc1cc2c(cc1NC(=O)C(C)Sc1cccc[n+]1[O-])oc1ccccc12 (stereo unspecified)	-30%	3%	-14%	.	?	-4%
Cc1ccc(C2=NC(=O)/C(=C/c3cc(O)c(O)c(Br)c3)S2)cc1	.	80%	-55%	.	10µM*	.
CCC(C)c1ccc(NC(=S)Nc2ccc(OC)c(OC)c2)cc1 (stereo unspecified)	1%	13%	11%	3	28µM*	?
COCCn1c(=O)[nH]c(=O)c2c1nc(-c1ccc(-c3ccc(Cl)cc3[N+](=O)[O-])o1)n2Cc1ccccc1	?	11%	-16%	.	?	-5%
O=C(COC(=O)c1c2c(nc3ccccc13)CCCC2)Nc1ccc2c(c1)OCO2	-21%	29%[38.3 µM]	?	8	8.9µM*	-29%
CCOC(=O)c1ccc(N2C(=O)CC(Nc3ccc(CCO)cc3)C2=O)cc1 (stereo unspecified)	-23%	15%[38.3 µM]	-22%[46.1 µM]	-4	16µM*	-4%
CCC(CC)c1nnc(NC(=O)[C@@H](NC(=O)c2cccc(C)c2)C(C)C)s1	-10%	3%	-33%	7	-8%	0%
COc1ccccc1CNC(=O)c1ccc(OCC2CCCO2)cc1 (stereo unspecified)	-12%	-3%	-3%[46.1 µM]	10	1%	-3%
Cc1csc(NC(=O)c2cc3c(s2)-c2ccccc2OC3)n1	?	1%	-4%	-5	?	8%
CC1CCC(NC(=O)C(Cc2ccccc2)n2cccc2)CC1 (stereo unspecified)	.	.	-30%	.	.	.
c1ccc(-c2nnc(CSc3nnc(-c4ccncc4)n3Cc3ccco3)o2)cc1	20µM*	5%[38.3 µM]	7%[46.1 µM]	-14	9%	-1%
SMILES	HPGD block	IMPase Li cell	NPSR antag	IMPase cell inh	ALDH1A1 inh	ALOX12 inhib
COC(=O)CSC1=NS(=O)(=O)c2ccccc21	22µM*	21%[38.3 µM]	-22%[46.1 µM]	-3	-6%	1%
Cc1ccc(C(NC(=O)N2CCOCC2)=C(Cl)Cl)cc1F	-15%	25%[38.3 µM]	-20%[46.1 µM]	-2	0.11µM*	3%
CCn1ncc(NC(=S)Nc2ccc(OC)c(OC)c2)c1C(N)=O	.	4%	14%	.	?	.
CN1CCN(C(=O)CCCOc2ccc(Cl)cc2Cl)CC1	20µM*	17%[38.3 µM]	-16%[46.1 µM]	10	?	-5%
COc1cccc(C(=O)N(CN2CCCC2=O)c2cc(C)on2)c1	-10%	-7%[38.3 µM]	0%[46.1 µM]	2	-2%	-2%
CSc1ccc(C2C(C#N)=C(N)N(c3ccccc3)C3=C2C(=O)CCC3)cc1 (stereo unspecified)	-12%	12%[38.3 µM]	-28%[46.1 µM]	7	?	?
CC(=O)Nc1ccc(/C=C(\C#N)C(=O)NCc2ccccc2)cc1	?	-2%	-17%	.	-9%	-2%
O=C1C(c2ccc(F)cc2)N(C2CCCCC2)C(=O)CN1C1CCCC1 (stereo unspecified)	1%	-4%[38.3 µM]	-20%[46.1 µM]	7	?	-3%
COc1cccc(C2=CC(c3cc(OC)ccc3OC)n3nnnc3N2)c1 (stereo unspecified)	-13%	34%[38.3 µM]	-9%[46.1 µM]	10	25µM*	-10%
CCN(CC(=O)Nc1ccc(N2CCOCC2)cc1)Cc1nc2ccccc2c(=O)[nH]1	-25%	-5%[38.3 µM]	-6%[46.1 µM]	5	22µM*	6%
COc1ccc(NC(=O)c2sc3nc(Cc4ccccc4)cc(C(F)(F)F)c3c2N)cc1OC	-10%	-9%	-21%	.	-3%	0%
O=C(c1ccc2c(c1)N(Cc1cccc(Cl)c1)C(=O)c1ccccc1S2(=O)=O)N1CCN(c2ccccn2)CC1	.	14%	-49%	.	20µM*	.
O=C(Nc1ccc(N2CCCC2)c(Cl)c1)c1ccc([N+](=O)[O-])cc1	-7%	-1%	6%	.	5%	3%
O=S(=O)(Nc1ccc2c3c(cccc13)CC2)c1ccc(F)cc1	-15%	13%[38.3 µM]	-17%[46.1 µM]	3	13µM*	-1%
CCCC(=O)c1ccc(N2CCN(S(=O)(=O)c3ccccc3)CC2)c(F)c1	-15%	8%[38.3 µM]	-16%[46.1 µM]	-9	-6%	-5%
COCCn1c(SCC(=O)c2c(-c3ccccc3)n(C)c3ccccc23)nnc1-c1ccncc1	-9%	6%	9%	10	20µM*	0%
COCCNc1nc(-c2ccc(OC)cc2)c(-c2ccc(OC)cc2)s1	.	22%	-43%	.	28µM*	.
O=C(Nc1ccccc1C(=O)NC(Cc1ccc(O)cc1)C(=O)O)c1ccccc1 (stereo unspecified)	.	-9%	15%	.	-6%	.
O=C1N/C(=C/c2cccn2-c2ccc(F)cc2)C(=O)N1Cc1ccccc1F	-2%	-4%	-6%	.	?	0%
CCCC(O)(CCC)C(=O)NN(C(=O)CCl)c1ccccc1	-10%	7%	-18%	3	25µM*	1%
Nc1nonc1C(=O)N/N=C/c1cccc([N+](=O)[O-])c1	-10%	-3%	8%	.	-9%	-2%
Oc1csc(Cc2nc(-c3ccc(Br)cc3)cs2)n1	.	-13%	-24%	.	28µM*	.
CCCNC(=O)/C=C/c1ccc(C(C)C)cc1	-20%	-1%	-1%	.	?	2%
N#Cc1cccc(NC(=O)N2CCC(c3nc4c(nnn4Cc4cccc(Cl)c4)c(=O)[nH]3)CC2)c1	10µM*	-3%[38.3 µM]	-17%[46.1 µM]	4	-2%	-3%
